Gli-Sufu block: blocks Gli-Sufu signaling in a luciferase reporter; Sufu-KO-LIGHT fibroblasts, Gli luciferase reporter luminescence; inhibition, % at 5 µM; hit rate 0.74% among 340,000; AID 588413;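 active = inhibition above about 55%, limit read from the data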
NCOA3 inh: inhibitors of human steroid receptor coactivator 3 (SRC3). HEK293 GAL4-SRC3 luciferase reporter, luminescence. inhibition, % at 3.6 µM. hit rate 0.17% among 360,000;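 active = inhibition above a per-campaign cutoff, the mean of all compounds plus 3 SD, cut at about 60% in these data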;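 also: higher means less SRC3-driven luciferase light from the GAL4 reporter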
NR2F2 inh: NR2F2 (human) inhibition, primary screen | P24468 | HEK293T NGFI-A luciferase reporter, luminescence | inhibition, % at 8.6 µM | hit rate 0.7% among 370,000;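 active = inhibition above a per-plate cutoff, mean inhibition of test wells between control levels plus 3 SD, cut at about 38% in these data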;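 also: cells cotransfected with COUP-TFII expression vector driving the NGFI-A reporter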
NR5A2 inv ag: inverse agonists of human LRH-1 (NR5A2); HEK293T StAR-luciferase reporter, LRH-1 transfected, 24 h; inhibition, % at 3.6 µM; hit rate 0.13% among 360,000; O00482;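 active = inhibition above the mean inhibition of all tested compounds plus 3 SD, cut at about 73% in these data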
Target sequence (O00482 whole entry, looked up): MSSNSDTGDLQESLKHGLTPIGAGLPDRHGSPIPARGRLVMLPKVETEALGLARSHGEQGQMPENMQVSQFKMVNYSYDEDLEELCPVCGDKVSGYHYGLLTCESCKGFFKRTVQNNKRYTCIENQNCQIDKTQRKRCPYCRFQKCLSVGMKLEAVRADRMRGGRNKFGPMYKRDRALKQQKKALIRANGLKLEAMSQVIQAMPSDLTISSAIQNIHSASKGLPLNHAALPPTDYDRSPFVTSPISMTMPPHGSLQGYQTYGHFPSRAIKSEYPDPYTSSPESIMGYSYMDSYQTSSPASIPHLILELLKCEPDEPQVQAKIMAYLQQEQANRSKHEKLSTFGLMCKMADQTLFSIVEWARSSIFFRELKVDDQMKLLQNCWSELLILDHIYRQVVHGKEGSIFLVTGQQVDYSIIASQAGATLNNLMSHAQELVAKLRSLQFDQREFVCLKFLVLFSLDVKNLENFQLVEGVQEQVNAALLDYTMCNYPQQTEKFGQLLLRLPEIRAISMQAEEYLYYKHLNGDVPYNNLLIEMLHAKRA
SRC1 inh: human NCOA1 inhibition. HEK293 GAL4-SRC1 luciferase reporter, luminescence. inhibition, % at 3.6 µM. hit rate 0.12% among 360,000. AID 588354;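 active = inhibition above the campaign mean plus 3 SD, with each screening campaign given its own cutoff, cut at about 60% in these data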
SRC2 inh: human SRC2 (NCOA2) inhibition | Q15596 | HEK293 GAL4-SRC2 luciferase reporter, luminescence | inhibition, % at 9 µM | hit rate 0.17% among 370,000 | AID 651957;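 active = inhibition above the mean inhibition of all tested compounds plus 3 SD, set per campaign, cut at about 52% in these data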
Gli-Sufu confirm: Gli-SUFU antagonism confirmation, single concentration | hit rate 40% among 2,500 | AID 602428 | shares compounds with Gli-Sufu block | inhibition, % at 5 µM | Sufu-KO-LIGHT cells, Gli luciferase reporter, luminescence;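 active = mean inhibition at 5 µM reaching about 45%, limit read from the data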
SufuKO cytotox: cytotoxic in Gli-SUFU antagonist counter-screen; shares compounds with Gli-Sufu block; Sufu-KO-LIGHT cells cytotoxicity, ATP luminescence; cytotoxicity, % at 5 µM; hit rate 32% among 2,500;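 active = mean cytotoxicity at 5 µM above about 25%, limit read from the data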;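 also: cells exposed to compound overnight for roughly 16 to 18 hours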
Wnt3a counter: inhibits Wnt3a reporter, counter-screen for Gli-SUFU antagonists; shares compounds with Gli-Sufu block; Wnt-LIGHT cells, Wnt3a-driven luciferase reporter, luminescence; inhibition, % at 6.25 µM; hit rate 20% among 2,500; AID 651995;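 active = mean inhibition above about 25%, limit read from the data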
VP16 Luc counter: VP16 inhibition counter-screen for COUP-TFII. hit rate 25% among 2,500. shares compounds with NR2F2 inh. HEK293 Gal4-VP16 luciferase reporter, luminescence. inhibition, % at 8.5 µM; in the data active = inhibition above about 13%
NR2F2 inh conf: confirmation of human COUP-TFII (NR2F2) inhibitors. inhibition, % at 8.5 µM. hit rate 45% among 2,500. AID 687008. shares compounds with NR2F2 inh. HEK293 NGFI-A luciferase reporter, luminescence;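 active = mean inhibition over three repeats above a set limit taken from the earlier primary screen, cut at about 38% in these data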
Large screens that a line does not name were inactive (follow-up assays come after a bar, where shown). The list is not random: actives were taken first. Their share in the collection is about 1.3%.

O=C(Nc1ccn(Cc2c(F)c(F)cc(F)c2F)n1)c1ccc(COc2ccccc2Cl)cc1	none (no result: NR2F2 inh, SRC2 inh)
Cc1cc(C(=O)CSc2nc(N)cc(=O)[nH]2)c(C)n1-c1ccc(OC(F)F)cc1	Gli-Sufu block 68, NR2F2 inh 53 | Gli-Sufu confirm 65 | SufuKO cytotox 38 | Wnt3a counter inactive | VP16 Luc counter inactive | NR2F2 inh conf 54
NC1=NC[C@H](Cc2ccc(O)cc2)N1CCc1cc(C(F)(F)F)cc(C(F)(F)F)c1	none
O=C(CCc1ccccc1)N[C@H]1[C@H](OC(=O)c2cnccn2)CCC[C@]12C(=O)N(Cc1ccccc1)c1ccccc12	none (no result: Gli-Sufu block, NCOA3 inh, NR5A2 inv ag, SRC1 inh)
CC(=O)c1ccc(OCCCC(=O)Nc2ccc(C)c(S(=O)(=O)N3CCCCC3)c2)cc1	NR2F2 inh 61.2 | VP16 Luc counter inactive | NR2F2 inh conf 40.4
Cc1cc2nc(C)n(CCCNC(=O)Nc3cccc4ccccc34)c2cc1C	NR2F2 inh 37.7 | VP16 Luc counter inactive | NR2F2 inh conf inactive
Cc1nc(NCCc2ccc(S(N)(=O)=O)cc2)c2c(C)c(C)sc2n1	Gli-Sufu block 63, NR2F2 inh 48 | Gli-Sufu confirm 59 | SufuKO cytotox 39 | Wnt3a counter inactive | VP16 Luc counter inactive | NR2F2 inh conf inactive
COCC(C)n1c(C)cc(C(=O)COC(=O)c2cc(=O)[nH]c3ccccc23)c1C (stereo unspecified)	NR2F2 inh 62 | Gli-Sufu confirm 69 | SufuKO cytotox 26 | Wnt3a counter 81 | VP16 Luc counter inactive | NR2F2 inh conf 58
Cc1ccc(C(C)C)c(OCc2ccc(C(=O)N/N=C/c3ccc(O)c(O)c3)cc2)c1	Gli-Sufu block 67, NR2F2 inh 44 | Gli-Sufu confirm 49 | SufuKO cytotox 29 | Wnt3a counter 93 | VP16 Luc counter 19 | NR2F2 inh conf inactive
Cc1ccc(NC(=O)/C=C/c2ccco2)cc1S(=O)(=O)N1CCCCCC1	Gli-Sufu block 77, NR2F2 inh 50 | Gli-Sufu confirm 88 | SufuKO cytotox inactive | Wnt3a counter inactive | VP16 Luc counter inactive | NR2F2 inh conf inactive
COc1ccc(-c2nnc3n2N=C(c2cccc([N+](=O)[O-])c2)CS3)cc1	none (no result: Gli-Sufu block, NCOA3 inh, NR5A2 inv ag, SRC1 inh)
COc1ccc(C(NC(C)=O)c2ccc3cccnc3c2O)c(OC)c1 (stereo unspecified)	none (no result: NR2F2 inh, SRC2 inh)
COCCCN1C(=O)[C@H](CC(=O)N2CCN(C(=O)C3CC3)CC2)[C@]2(C(=O)OC)CCCCC=C12	none (no result: Gli-Sufu block, NCOA3 inh, NR5A2 inv ag, SRC1 inh)
CC(C)NC(=O)N[C@H]1C[C@@H]2O[C@H](CO)CC[C@@H]2O[C@@H]1CCc1ccc(-c2ccc(F)cc2)cc1	none (no result: Gli-Sufu block, NCOA3 inh, NR5A2 inv ag, SRC1 inh)
CCc1ccc(/C=C/c2c[nH]c3ccccc23)[n+](CC)c1	Gli-Sufu block 78, NR2F2 inh 40 | Gli-Sufu confirm 83 | SufuKO cytotox 32 | Wnt3a counter 46 | VP16 Luc counter inactive | NR2F2 inh conf 38
O=C(NC1CCCc2c1cnn2-c1ccc(F)cc1F)c1ccccn1 (stereo unspecified)	none
Cc1cc(N2CCCC2=O)cc(C)c1S(=O)(=O)NCCOc1ccc(C(C)(C)C)cc1	Gli-Sufu block 75, NR2F2 inh 44 | Gli-Sufu confirm 72 | SufuKO cytotox 44 | Wnt3a counter inactive | VP16 Luc counter inactive | NR2F2 inh conf inactive
Cc1ccc(/C=C2/SC(=S)N(CCCC(=O)Nc3ccc(O)cc3)C2=O)cc1	Gli-Sufu block 62, NR2F2 inh 70, SRC2 inh 85 | Gli-Sufu confirm 67 | SufuKO cytotox 26 | Wnt3a counter 35 | VP16 Luc counter inactive | NR2F2 inh conf inactive

High-throughput results from PubChem.
